Among the test systems are NCI-H23 lung; NCI-H322M lung; HOP-62 NSCLC; NCI-H460 lung; HOP-92 NSCLC; NCI-H522 lung; A549/ATCC NSCLC; 786-0 renal; COLO 205 colon; DU-145 prostate.
What all share (assay): NCI-60 one-dose screen, 48 h (100 = growth as untreated, 0 = no growth, -100 = all killed)
Holding throughout (conditions): 10 µM unless noted

This is part of a sample that, as a whole, favours compounds with a hit. Of some 83,000 tested, about 20% had one in any assay.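 Testing used 96-well plates and a 48-hour single-concentration exposure. Example: -40 means 40% of the starting cells died.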 Values without a mark were called inactive. Calls of active or inactive are those of the source. Rule for the calls: active = growth percent below 10; inactive = the rest.

Consider `O=C1Nc2ccccc2/C1=C/c1cccs1`, for which the growth was 92.5% in the assay with NCI-H23 lung; 84.6% in the assay on NCI-H322M lung; 83.5% with HOP-62 NSCLC; 92.5% in the assay with NCI-H460 lung; 75.3% in the assay with HOP-92 NSCLC; 95.2% in the assay on NCI-H522 lung. For the same compound, the growth in the assay on A549/ATCC NSCLC is 95.2%; in the assay on 786-0 renal it was 94.1%; in the assay with COLO 205 colon, 107%; in the assay on DU-145 prostate, 103%.

As to `Clc1ncccc1Nc1ccc2nnc(-c3ccncc3)n2n1`, the growth is 93.2% with NCI-H23 lung; 106% in the assay on NCI-H322M lung; 102% with HOP-62 NSCLC; 103% in the assay with NCI-H460 lung; 110% with HOP-92 NSCLC; -58.6% (active) with NCI-H522 lung. Moreover, the growth is 102% with A549/ATCC NSCLC, 101% in the assay with 786-0 renal, 109% with COLO 205 colon and 107% in the assay with DU-145 prostate.

Turning to `COc1ccc2c(c1)C=C1CSCC3=Cc4cc(OC)ccc4OC13O2`, the growth with NCI-H23 lung was 18.7%; in the assay on NCI-H322M lung, 49.2%; in the assay with HOP-62 NSCLC, 38.2%; with NCI-H460 lung it was 6.88% (active); in the assay on HOP-92 NSCLC, 44.9%; in the assay with NCI-H522 lung, 15.1%. In addition, the growth in the assay on A549/ATCC NSCLC was 23.6%; in the assay on 786-0 renal it was 38.6%; in the assay with COLO 205 colon, 3.24% (active); in the assay on DU-145 prostate, 17.7%.

With `COc1ccc2oc(=O)cc(Cn3cc(Cn4cnc5c4c(=O)n(C)c(=O)n5C)nn3)c2c1`, the growth is 101% with NCI-H23 lung; 101% with NCI-H322M lung; 101% with HOP-62 NSCLC; 105% in the assay on NCI-H460 lung; 104% with HOP-92 NSCLC; 98.6% in the assay on NCI-H522 lung. Besides, the growth with A549/ATCC NSCLC is 103%; in the assay with 786-0 renal, 98%; in the assay with COLO 205 colon, 110%; with DU-145 prostate, 105%.

Consider `O=c1oc2ccc(I)cc2c(=O)n1-c1ccc(I)cc1F`, for which the growth in the assay with NCI-H23 lung is 4.94% (active); in the assay with NCI-H322M lung, 7.17% (active); with HOP-62 NSCLC, -8.24% (active); in the assay with NCI-H460 lung, 0.977% (active); with HOP-92 NSCLC, -10.4% (active); in the assay on NCI-H522 lung it was -16.1% (active). The growth was 6.24% (active) in the assay on A549/ATCC NSCLC, 2.44% (active) in the assay with 786-0 renal, 44.5% in the assay on COLO 205 colon and 15.8% in the assay with DU-145 prostate.

On to `O=c1oc2ccc(I)cc2c(=O)n1-c1ccc(Cl)cc1F`, for which the growth with NCI-H23 lung was -9.99% (active); with NCI-H322M lung, 5.32% (active); in the assay with HOP-62 NSCLC, -3.85% (active); with NCI-H460 lung it was 3.56% (active); with HOP-92 NSCLC, -6.61% (active); with NCI-H522 lung it was -17.1% (active). In addition, the growth in the assay on A549/ATCC NSCLC was 6.01% (active); with 786-0 renal it was 8.94% (active); with COLO 205 colon, 52.1%; in the assay on DU-145 prostate, 19.5%.

Take `CC(=O)c1ccc2oc(=O)n(Cc3ccc(C#N)cc3)c(=O)c2c1`: the growth was 103% with NCI-H23 lung; 100% in the assay with NCI-H322M lung; 103% in the assay with HOP-62 NSCLC; 106% in the assay on NCI-H460 lung; 95.2% in the assay on HOP-92 NSCLC; 99.5% with NCI-H522 lung. For the same compound, the growth with A549/ATCC NSCLC is 103%; with 786-0 renal, 103%; with COLO 205 colon, 114%; with DU-145 prostate, 111%.

For the compound `O=C(Nc1ncc(Cc2cccc(C(F)(F)F)c2)s1)C1COc2ccccc2O1` (stereo not given), the growth in the assay with NCI-H23 lung is 88.6%; with NCI-H322M lung, 91.2%; in the assay on HOP-62 NSCLC it was 92.1%; in the assay with NCI-H460 lung, 97.7%; in the assay with HOP-92 NSCLC it was 72.2%; in the assay on NCI-H522 lung, 67.8%. Besides, the growth in the assay with A549/ATCC NSCLC was 74.7%; with 786-0 renal, 99.2%; in the assay on COLO 205 colon, 104%; in the assay on DU-145 prostate, 105%.

`CCOC(=O)c1sc(-c2ccc(OS(=O)(=O)c3ccc(Br)s3)c(C=O)c2)nc1C`: the growth is 11.9% with NCI-H23 lung; 83.8% in the assay on NCI-H322M lung; 19.6% with HOP-62 NSCLC; 77.6% with NCI-H460 lung; 26.5% in the assay on HOP-92 NSCLC; -5.7% (active) in the assay with NCI-H522 lung. The growth with A549/ATCC NSCLC is 76.1%; with 786-0 renal it was 9.63% (active); in the assay on COLO 205 colon it was 84.8%; in the assay on DU-145 prostate it was 21.2%.

As for `CCN1C(=O)N(CC)C2C1NN=c1s/c(=C3\C(=O)N(C(C)C)c4ccccc43)c(=O)n12` (stereo not given), the growth with NCI-H23 lung was 28.8%; in the assay on NCI-H322M lung it was 52.6%; with HOP-62 NSCLC it was 38.7%; in the assay with NCI-H460 lung it was 5.6% (active); in the assay on HOP-92 NSCLC, 54%; with NCI-H522 lung, -3.38% (active). Further, the growth in the assay on A549/ATCC NSCLC was 16.5%; in the assay with 786-0 renal, 30.6%; in the assay on COLO 205 colon it was -16% (active); with DU-145 prostate, 3.71% (active).

For `O=C(Nc1ccc(Br)cc1F)c1cc(I)ccc1O`, the growth in the assay with NCI-H23 lung was 4.95% (active); in the assay on NCI-H322M lung it was 2.64% (active); in the assay with HOP-62 NSCLC, 0.452% (active); with NCI-H460 lung it was 6.01% (active); in the assay on HOP-92 NSCLC, -27.7% (active); in the assay with NCI-H522 lung, -30% (active). The growth in the assay on A549/ATCC NSCLC was 4.34% (active); in the assay with 786-0 renal it was 2.92% (active); with COLO 205 colon it was 104%; with DU-145 prostate, 17.2%.

Regarding `COC(=O)/C(CCC=C(C)C)=C1\[C@@H](OC(C)=O)C[C@@]2(C)[C@H]1C[C@@H](O)[C@H]1[C@@]3(C)CC[C@H](NCc4ccccc4)[C@@H](C)[C@@H]3CC[C@@]12C`, the growth in the assay with NCI-H23 lung was 81.4%; in the assay on NCI-H322M lung, 91.5%; in the assay with HOP-62 NSCLC, 84%; in the assay on NCI-H460 lung, 45.1%; in the assay with HOP-92 NSCLC it was 48.8%; in the assay on NCI-H522 lung, 80%. For the same compound, the growth is 59% in the assay with A549/ATCC NSCLC, 55.4% in the assay with 786-0 renal, 50% in the assay with COLO 205 colon and 74.8% with DU-145 prostate.

For the compound `CN(C)CCNc1cc(-c2ccccc2)nc2ccccc12`, the growth in the assay on NCI-H23 lung was -32.9% (active); in the assay with NCI-H322M lung, 8.29% (active); in the assay on HOP-62 NSCLC, -65.4% (active); with NCI-H460 lung it was 0.75% (active); in the assay on HOP-92 NSCLC, -68.6% (active); with NCI-H522 lung, -90.6% (active). In addition, the growth in the assay with A549/ATCC NSCLC was -53.8% (active); with 786-0 renal, -79.2% (active); with COLO 205 colon, -73.7% (active); in the assay on DU-145 prostate, -62.1% (active).

As to `COc1ccc(C(O)(CCC(C)C)C(CN2CCOCC2)c2ccc(Cl)cc2)cc1` (stereo not given), the growth in the assay on NCI-H23 lung is 74.6%; with NCI-H322M lung it was 88.3%; in the assay on HOP-62 NSCLC, 63.6%; in the assay with NCI-H460 lung, 86.8%; in the assay on HOP-92 NSCLC it was 77.8%; in the assay with NCI-H522 lung, -16.9% (active). The growth in the assay on A549/ATCC NSCLC is 62.4%; with 786-0 renal it was 73.3%; with COLO 205 colon it was 76.4%; in the assay on DU-145 prostate, 73.8%.

The values are drawn from PubChem BioAssay (NCI).
